High-throughput results deposited in PubChem by several laboratories.
A selection: hits, their analogues and other compounds. The true share with any hit is near 1.6%.
S1P4 antag: S1P4 receptor antagonists, primary screen, cell-based; Sphingosine 1-phosphate receptor 4 (Homo sapiens), O95977; S1P4-expressing cells, antagonist mode, reporter read-out; inhibition, % at 4.98 µM; 0.26% of 220,000 active; in the data active means inhibition above about 29%
Target sequence (O95977 whole entry, looked up): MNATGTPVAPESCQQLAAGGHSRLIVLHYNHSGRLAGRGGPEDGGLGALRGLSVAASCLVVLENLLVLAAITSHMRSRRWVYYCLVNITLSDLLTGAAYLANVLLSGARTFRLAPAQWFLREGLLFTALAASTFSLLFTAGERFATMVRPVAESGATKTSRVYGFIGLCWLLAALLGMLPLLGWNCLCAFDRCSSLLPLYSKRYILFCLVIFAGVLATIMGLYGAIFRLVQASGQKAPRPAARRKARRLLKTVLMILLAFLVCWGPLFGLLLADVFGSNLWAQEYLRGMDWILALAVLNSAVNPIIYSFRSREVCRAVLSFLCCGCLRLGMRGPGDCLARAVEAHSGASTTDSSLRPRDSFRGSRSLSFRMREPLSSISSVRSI
Arbovirus inh: antivirals against arbovirus infection, primary screen, cell-based, full library, 10K replicate subset; arbovirus infection cell-based antiviral screen; inhibition, % at 10 µM; 0.37% of 200,000 active; AID 1251, 2008; in the data active means inhibition above about 30%
p97 inhibitor: inhibitors of human p97 ATPase, primary screen, biochemical | recombinant p97 ATPase, Kinase-Glo ATP luminescence, 3 h | inhibition, % at 8 µM | 0.42% of 220,000 active | Transitional endoplasmic reticulum ATPase (Homo sapiens), P55072; in the data active means inhibition above about 15%
S1P3 antagonist: S1P3 receptor antagonists, primary screen, cell-based | AID 485, 2006 | 0.27% of 170,000 active | CHO S1P3 NFAT-BLA reporter, FRET fluorescence, antagonist mode | inhibition, % at 4.98 µM | Sphingosine 1-phosphate receptor 3 (Homo sapiens), Q99500;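 active means inhibition above the plate cutoff, the mean inhibition of test wells on that plate plus 3 SD, cut at about 28% in these data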;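 further: cells challenged with S1P at its EC80 of 0.8 µM; blue over green emission ratio from cleaved BLA substrate after 4 h stimulation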
S1P4 ag: S1P4 receptor agonists, primary screen, cell-based | Sphingosine 1-phosphate receptor 4 (Homo sapiens), O95977 | S1P4-expressing cell line, agonist reporter assay | activation, % at 4.98 µM | 0.35% of 220,000 active; in the data active means activation above about 11%
Redox H2O2 prof: compounds producing H2O2 with reducing agent – biochemical, NIH compound library profiling, artefact control for MLSCN library redox annotation, primary screen; DTT-dependent redox cycling H2O2, phenol red/HRP absorbance; 100% = 100 µM peroxide control, 0% = buffer; activation, % at 10 µM; 0.03% of 200,000 active;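 active means activation of at least 50% relative to the plate's high and low controls in the primary single-dose screen; inactive means activation below 50%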;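 further: compound incubated with DTT at 0.8 mM final as the reducing agent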
S1P4 antag conf: S1P4 receptor antagonists, human, confirmation, cell-based. shares compounds with S1P4 antag. S1P4-expressing cell line, antagonist mode, reporter read-out. inhibition, % at 4.98 µM. 71% of 520 active; in the data active means inhibition above about 30%
S1P1 antag: S1P1 receptor antagonists, human, counter-screen for S1P4 antagonist project, cell-based; shares compounds with S1P4 antag; cell-based S1P1 antagonist counterscreen, inhibition; inhibition, % at 4.98 µM; 37% of 520 active; in the data active means inhibition above about 40%;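 further: receptor stimulated with S1P near its EC80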
Large screens that a line does not name were inactive (follow-up assays come after a bar, where shown).

Cc1onc(-c2ccccc2)c1C(=O)Nc1nnc(-c2ccncc2)s1	S1P4 antag 51 | S1P4 antag conf 63 | S1P1 antag inactive
COc1ccccc1C(c1nnnn1C(C)(C)C)N1CCN(C(=O)c2ccco2)CC1 (stereo unspecified)	none
CCOc1ccc(N2C(=O)C(c3ccccc3)=C(c3nc4ccccc4s3)C2NC(C)=O)cc1 (stereo unspecified)	none (no result: S1P3 antagonist)
CC1CC1C(=O)Nc1nc(-c2cccs2)c(-c2cccs2)s1 (stereo unspecified)	none
COC(=O)COc1ccc(S(=O)(=O)N2CCN(c3ccccc3F)CC2)cc1	S1P4 antag 29 | S1P4 antag conf inactive | S1P1 antag inactive
COc1ccc(/C=c2/sc3n(c2=O)C(c2ccccc2OC)C2=C(N=3)c3ccccc3CC2)cc1O (stereo unspecified)	S1P4 antag 33 (no result: S1P3 antagonist) | S1P4 antag conf 78 | S1P1 antag 70
CC(Oc1ccccc1)C(=O)OCC(=O)NC(=O)NCc1ccco1 (stereo unspecified)	none (no result: S1P3 antagonist)
CCN(CC)c1ccc(/C=N/Nc2nc3ccccc3[nH]2)cc1	S1P4 antag 37 | S1P4 antag conf 110 | S1P1 antag 81
CCc1ccc(/C=C2\Oc3ccc(C(=O)OC)cc3C2=O)cc1	none
O=C(Nc1cccc(-c2nc3ccccc3s2)c1)c1cc(-n2cnnc2)ccc1Cl	S1P4 antag 31 (no result: S1P3 antagonist) | S1P4 antag conf inactive | S1P1 antag inactive
COc1cccc(NC(=O)COC(=O)CCS(=O)(=O)c2ccc(C)cc2)c1	none
COc1cc(NC2CCCCC2O)c2nc(-c3ccc(Cl)cc3)ccc2c1 (stereo unspecified)	S1P4 antag 30 (no result: Arbovirus inh, Redox H2O2 prof) | S1P4 antag conf 65 | S1P1 antag 62
CCOC(=O)C1CCCN(c2cc(=O)n(C3CCCCC3)c(=O)[nH]2)C1 (stereo unspecified)	none
COCCN(C(=O)C1CCCC1)c1c(N)n(Cc2ccccc2)c(=O)[nH]c1=O	none
O=C(/C=C/c1cccc(Cl)c1)Nn1c(-c2cccs2)nc2ccccc2c1=O	none
Cc1ccc(-c2nc(NC(=O)c3nn(C)cc3[N+](=O)[O-])sc2C)cc1	S1P4 antag 78 (no result: S1P3 antagonist) | S1P4 antag conf 115 | S1P1 antag inactive
O=C(C=C=Nc1ccccc1)C(=O)N=C=Cc1ccccc1	S1P4 antag 42 (no result: Arbovirus inh, Redox H2O2 prof) | S1P4 antag conf 106 | S1P1 antag inactive
Cc1ccc(-c2nc(NC(=O)c3nn(C)cc3[N+](=O)[O-])sc2C)cc1C	S1P4 antag 87 (no result: S1P3 antagonist) | S1P4 antag conf 115 | S1P1 antag inactive
CS(=O)(=O)c1ncc(Cl)c(C(=O)Nc2ccc(N3CCOCC3)cc2)n1	S1P4 antag 31 | S1P4 antag conf 98 | S1P1 antag 81
CCn1c(CNC(=O)c2ccccc2)nc2ccccc21	none (no result: Arbovirus inh)
Cc1ccc(NN2C(=O)C=C(c3ccc(Cl)cc3)C2=O)cc1	S1P4 antag 31 (no result: S1P3 antagonist) | S1P4 antag conf 92 | S1P1 antag inactive
Cc1cc2oc(C(=O)Nc3c(C)n(C)n(-c4ccccc4)c3=O)c(C)c2cc1C	S1P4 antag 30 | S1P4 antag conf 61 | S1P1 antag 48
CC1=NNC(=O)/C1=C\c1cn(-c2ccccc2)nc1-c1ccccc1	S1P4 antag 36 | S1P4 antag conf 116 | S1P1 antag 55
CCOC(=O)N1C/C(=C\c2ccccc2)C(=O)/C(=C/c2ccccc2)C1	S1P4 antag 43 (no result: Arbovirus inh, Redox H2O2 prof) | S1P4 antag conf 116 | S1P1 antag inactive
COCc1nnc(NC(C)=O)s1	none
CCC(=O)OCCNc1cc(Sc2nc3ccccc3[nH]2)c2nonc2c1[N+](=O)[O-]	S1P4 antag 36 | S1P4 antag conf 110 | S1P1 antag inactive
C=CCn1c(Sc2ncc([N+](=O)[O-])s2)n[nH]c1=O	S1P4 antag 69 (no result: Arbovirus inh, Redox H2O2 prof) | S1P4 antag conf 111 | S1P1 antag 51
O=C(O)CC(C(=O)O)N1C(=O)/C(=C/C=C/c2ccco2)SC1=S (stereo unspecified)	none (no result: Arbovirus inh, Redox H2O2 prof)
COc1cc(SC)ccc1C(=O)Nc1ccc(C)cc1C	S1P4 antag 34 | S1P4 antag conf 55 | S1P1 antag inactive
Cc1ccc2c(C)c(C(=O)Nc3c(C)n(C)n(-c4ccccc4)c3=O)oc2c1C	S1P4 antag 29 | S1P4 antag conf 61 | S1P1 antag inactive
COc1ccc(-c2ccnc3nc(Sc4ncc(C(F)(F)F)cc4Cl)nn23)cc1	S1P4 antag 61 (no result: S1P3 antagonist) | S1P4 antag conf inactive | S1P1 antag inactive
O=C(CCn1cnc2ccccc21)N/N=C/C=C/c1ccccc1	S1P4 antag 30 (no result: Arbovirus inh, Redox H2O2 prof) | S1P4 antag conf inactive | S1P1 antag inactive
CC(C)c1nnc(NC(=O)CCS(=O)(=O)c2nc(-c3cccs3)cc(C(F)(F)F)n2)s1	S1P4 antag 50 | S1P4 antag conf 109 | S1P1 antag 54
S=c1[nH]nc(-c2cc(-c3ccccc3)n[nH]2)n1/N=C/C(Br)=C/c1ccccc1	S1P4 antag 35 (no result: Arbovirus inh, Redox H2O2 prof) | S1P4 antag conf 66 | S1P1 antag inactive
CCOC(=O)Cn1nc(C)c(NC(=O)COc2ccc([N+](=O)[O-])c(C)c2)c1C	S1P4 antag 40 | S1P4 antag conf inactive | S1P1 antag inactive
COc1ccc(OC)c2c1C(=O)C(Cl)=C(Cl)C2=O	S1P4 antag 56, S1P3 antagonist 31 (no result: Arbovirus inh, Redox H2O2 prof) | S1P4 antag conf 107 | S1P1 antag 74
COc1ccccc1C(c1nnnn1C(C)(C)C)N1CCCCCC1 (stereo unspecified)	S1P4 antag 32 | S1P4 antag conf inactive | S1P1 antag inactive
C/C(=N\NC(=O)CN1CCN(Cc2ccccc2)CC1)c1cccs1	none (no result: Arbovirus inh, Redox H2O2 prof)
CCCCn1c(=O)c(CCC(=O)OCC(=O)NCc2ccc(OC)c(OC)c2)nc2ccccc21	none
Nc1nc2ccccc2n1/N=C/c1cccnc1	none (no result: S1P3 antagonist)
CS(=O)(=O)N(CC(=O)NCc1ccc2c(c1)OCO2)Cc1ccc(Cl)cc1	none
COc1ccc(NC(=O)/C(Cl)=C(/Cl)S(=O)(=O)Cc2ccc(C)cc2)cn1	S1P4 antag 60 (no result: S1P3 antagonist) | S1P4 antag conf 116 | S1P1 antag 89
COC(=O)COc1ccc(S(=O)(=O)N2CCN(c3ccccc3)CC2)cc1	none
CCCOc1ccc(/C=C/C(=O)N2CCN(c3ccccn3)CC2)cc1	none
Cn1cnnc1SCC(=O)NNC(=O)c1ccc(Cl)cc1	none
CN(c1cccc(Cl)c1)S(=O)(=O)c1cccc(C(=O)Nc2nc3ccccc3[nH]2)c1	none
c1ccc(-c2nnc(CN3CCN(C(c4ccccc4)c4ccccc4)CC3)o2)cc1	S1P4 antag 68 | S1P4 antag conf inactive | S1P1 antag inactive
NC(=O)CSc1nnc(-c2ccc(S(=O)(=O)N3CCCCC3)cc2)n1-c1ccccc1	none (no result: S1P3 antagonist)
COCCCn1c(=O)/c(=C\c2ccccc2OC(F)F)s/c1=C(/C#N)C(=O)NCCOC	none (no result: Arbovirus inh, Redox H2O2 prof)
